The panel holds about 83,000 compounds, 20% with a hit somewhere; the sample as a whole holds those more often.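 Growth was measured after 48 h exposure to one concentration of compound in 96-well plates. Values under 10 count as active.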 Unmarked numbers belong to inactive results. Activity calls are given as the source filed them.

Some test systems named below: SR leukemia; RPMI-8226 leukemia; OVCAR-8 ovarian; OVCAR-5 ovarian; OVCAR-4 ovarian; SK-OV-3 ovarian; IGROV1 ovarian; OVCAR-3 ovarian; HS 578T breast; NCI/ADR-RES ovarian; T-47D breast; BT-549 breast; MDA-MB-435 melanoma; SW-620 colon; MCF7 breast; HCT-116 colon; HCC-2998 colon; KM12 colon.
What all share (assay): NCI-60 one-dose screen, 48 h (100 = growth as untreated, 0 = no growth, -100 = all killed)
Conditions in all cases: 10 µM

For the compound `CCCCCCCOc1cccc(/C=C2/C(=O)N=C3SCCCN32)c1`, the growth in the assay with SR leukemia is 47.9%; in the assay with RPMI-8226 leukemia, 40.8%; with OVCAR-8 ovarian, 71.6%; in the assay on OVCAR-5 ovarian, 91.2%; in the assay with OVCAR-4 ovarian it was 63.1%; in the assay on SK-OV-3 ovarian it was 88%. The growth in the assay with IGROV1 ovarian was 79.9%; in the assay on OVCAR-3 ovarian it was 50.9%; in the assay with HS 578T breast it was 91.4%; in the assay with NCI/ADR-RES ovarian, 56.8%; with T-47D breast, 0.89% (active); with BT-549 breast it was 51.3%. In addition, the growth is 56.4% in the assay on MDA-MB-435 melanoma; 76.6% with SW-620 colon; 29.4% in the assay on MCF7 breast; 39.9% in the assay with HCT-116 colon; 95.8% with HCC-2998 colon; 75.2% in the assay with KM12 colon.

Take `N#CN1CC[C@H](C(=O)Nc2ncc(-c3ccccc3)s2)C1`: the growth in the assay on SR leukemia was 0.907% (active); in the assay on RPMI-8226 leukemia, 3.84% (active); in the assay on OVCAR-8 ovarian, 2.85% (active); in the assay with OVCAR-5 ovarian it was 1.27% (active); with OVCAR-4 ovarian, -6.05% (active); in the assay on SK-OV-3 ovarian it was 5.15% (active). Besides, the growth in the assay with IGROV1 ovarian was 11%; in the assay on OVCAR-3 ovarian, -32.5% (active); in the assay on HS 578T breast, -7.39% (active); in the assay on NCI/ADR-RES ovarian, 4.61% (active); in the assay on T-47D breast, -44% (active); with BT-549 breast, -5.31% (active). Also, the growth is 0.958% (active) in the assay on MDA-MB-435 melanoma; 5.19% (active) in the assay with SW-620 colon; 3.54% (active) with MCF7 breast; -3.16% (active) in the assay on HCT-116 colon; -11.1% (active) in the assay with HCC-2998 colon; -6.3% (active) in the assay with KM12 colon.

For the compound `CNC(=O)c1cc(Oc2ccc(NC(=O)Nc3ccc(Cl)c(OC(C)C)c3)c(F)c2)ccn1`, the growth with SR leukemia was 40.8%; with RPMI-8226 leukemia it was 26.8%; in the assay on OVCAR-8 ovarian, 53.9%; in the assay on OVCAR-5 ovarian, 85.3%; with OVCAR-4 ovarian, 24.1%; in the assay with SK-OV-3 ovarian, 82.8%. The growth with IGROV1 ovarian is 60.8%; in the assay with OVCAR-3 ovarian it was 58.3%; in the assay on HS 578T breast, 64.6%; with NCI/ADR-RES ovarian it was 56%; in the assay with T-47D breast, 9.9% (active); in the assay on BT-549 breast, 75.1%. The growth with MDA-MB-435 melanoma was 43.2%; with SW-620 colon it was 68.2%; in the assay with MCF7 breast, 31%; with HCT-116 colon, 30.4%; in the assay on HCC-2998 colon, 66.7%; in the assay on KM12 colon it was 24.4%.

Turning to `COc1cc(C)c2sc3ccccc3c(=O)c2c1NCCN(C)C`, the growth in the assay on SR leukemia is 3.64% (active); in the assay with RPMI-8226 leukemia, 33.3%; with OVCAR-8 ovarian, 40.5%; in the assay with OVCAR-5 ovarian, 87%; in the assay on OVCAR-4 ovarian it was 72.8%; in the assay with SK-OV-3 ovarian, 65.7%. Moreover, the growth in the assay on IGROV1 ovarian is 29.3%; with OVCAR-3 ovarian, 87.4%; in the assay on HS 578T breast, 58.6%; in the assay on NCI/ADR-RES ovarian, 61.9%; in the assay with T-47D breast it was 78.4%; in the assay with BT-549 breast, 93.8%. Further, the growth with MDA-MB-435 melanoma was 12%; in the assay with SW-620 colon it was 34.9%; with MCF7 breast, 22.2%; in the assay on HCT-116 colon, 43%; in the assay on HCC-2998 colon it was 28.9%; in the assay on KM12 colon, 65%.

For `Cc1ccc(C(=O)O)c(N)c1C`, the growth is 98.4% with SR leukemia; 98.7% in the assay with RPMI-8226 leukemia; 100% in the assay with OVCAR-8 ovarian; 106% in the assay with OVCAR-5 ovarian; 99.3% in the assay with OVCAR-4 ovarian; 93.5% in the assay on SK-OV-3 ovarian. In addition, the growth is 91% in the assay with IGROV1 ovarian; 104% in the assay with OVCAR-3 ovarian; 106% in the assay on HS 578T breast; 106% in the assay on NCI/ADR-RES ovarian; 94.5% in the assay with T-47D breast; 94.3% in the assay with BT-549 breast. Further, the growth with MDA-MB-435 melanoma is 105%; in the assay with SW-620 colon it was 104%; with MCF7 breast, 92.6%; with HCT-116 colon it was 92%; in the assay with HCC-2998 colon, 106%; in the assay on KM12 colon, 95%.

In the case of `COc1cccc2c1C(=O)c1c(O)c3c(c(O)c1C2=O)C[C@@](O)(C(=O)COC(=O)c1cccnc1)C[C@@H]3OC1CC(N)C(O)C(C)O1` (some centres not stated), the growth in the assay with SR leukemia was 3.07% (active); in the assay with RPMI-8226 leukemia, -29% (active); in the assay on OVCAR-8 ovarian, -15.8% (active); in the assay on OVCAR-5 ovarian, 6.95% (active); with OVCAR-4 ovarian, 0.907% (active); with SK-OV-3 ovarian, 22.5%. Further, the growth in the assay with IGROV1 ovarian was -12.4% (active); in the assay on OVCAR-3 ovarian, -9.51% (active); in the assay with HS 578T breast, -12.8% (active); in the assay with NCI/ADR-RES ovarian, 57%; in the assay with T-47D breast it was -2.37% (active); in the assay with BT-549 breast it was 5.42% (active). Besides, the growth with MDA-MB-435 melanoma is -87.5% (active); in the assay with SW-620 colon, 3.34% (active); with MCF7 breast, 4.11% (active); in the assay on HCT-116 colon, 6.26% (active); in the assay with HCC-2998 colon, -50.3% (active); in the assay with KM12 colon it was -0.352% (active).

Consider `C=CCNCCCN1C(=O)c2ccc3c4c(ccc(c24)C1=O)C(=O)N(CCCNCC=C)C3=O`, for which the growth in the assay on SR leukemia was -12.8% (active); with RPMI-8226 leukemia, 11.3%; with OVCAR-8 ovarian, -14.5% (active); in the assay with OVCAR-5 ovarian, -44.6% (active); in the assay with OVCAR-4 ovarian, -98.5% (active); in the assay on SK-OV-3 ovarian, -36.9% (active). In addition, the growth in the assay with IGROV1 ovarian is -70.3% (active); with OVCAR-3 ovarian, -18.1% (active); in the assay on HS 578T breast it was -41.3% (active); with NCI/ADR-RES ovarian it was -7.11% (active); in the assay with T-47D breast, -48.6% (active); in the assay on BT-549 breast, -82% (active). Also, the growth with MDA-MB-435 melanoma is -79% (active); with SW-620 colon, -54.1% (active); in the assay with MCF7 breast, -64.8% (active); in the assay with HCT-116 colon, -16% (active); with HCC-2998 colon it was -85.9% (active); in the assay with KM12 colon it was -69.3% (active).

Regarding `Cc1ccc([P+](Cc2ccccc2)(c2ccccc2)c2ccccc2)cc1`, the growth in the assay with SR leukemia is -11.9% (active); in the assay with RPMI-8226 leukemia, -32.1% (active); with OVCAR-8 ovarian, 3.59% (active); in the assay with OVCAR-5 ovarian, 31.7%; in the assay on OVCAR-4 ovarian it was 3.46% (active); with SK-OV-3 ovarian, 21.3%. Also, the growth with IGROV1 ovarian is 0.953% (active); in the assay on OVCAR-3 ovarian it was 19.2%; in the assay with HS 578T breast, 44.8%; with NCI/ADR-RES ovarian, 101%; in the assay with T-47D breast, -3.45% (active); in the assay with BT-549 breast, -4.96% (active). For the same compound, the growth in the assay with MDA-MB-435 melanoma is 2.32% (active); in the assay on SW-620 colon, 24.4%; in the assay on MCF7 breast it was 9.62% (active); in the assay on HCT-116 colon it was 4.1% (active); in the assay with HCC-2998 colon, 21.6%; in the assay on KM12 colon it was 8.34% (active).

As to `CCN1CCN(c2nc(NNC(=O)c3cccc(OC)c3)nc(N3CCN(C(c4ccccc4)c4ccccc4)CC3)n2)CC1`, the growth was -11.8% (active) in the assay with SR leukemia; 5.26% (active) in the assay with RPMI-8226 leukemia; 65% with OVCAR-8 ovarian; 101% in the assay on OVCAR-5 ovarian; 62.4% in the assay with OVCAR-4 ovarian; 76.1% with SK-OV-3 ovarian. Moreover, the growth in the assay on IGROV1 ovarian is 58.5%; with OVCAR-3 ovarian, 72.6%; with HS 578T breast, 64.3%; in the assay with NCI/ADR-RES ovarian, 76.2%; in the assay with T-47D breast it was 47.9%; in the assay with BT-549 breast it was 63.3%. For the same compound, the growth is 19.5% in the assay with MDA-MB-435 melanoma; 69.5% in the assay with SW-620 colon; 12.8% in the assay on MCF7 breast; 26.7% in the assay with HCT-116 colon; -16.4% (active) in the assay on HCC-2998 colon; 25.7% in the assay with KM12 colon.

For the origin of these results see PubChem BioAssay (NCI).
